The source of these data is ChEMBL document CHEMBL4303097 (2020).

Structures are written as SMILES. Whole data set: some 1,500 compounds, median “Inhibition index” near 0.17, cut for the highest 2% near 1.3. Many of the other results were omitted from the sample, so the highest values are more common in it than they were.

The test system of this assay is SARS-CoV-2. The experiment in a line: Inhibition of cell viability relative to arbidol control (inhibition index > 1 indicates higher activity) measured by fluorescence (OD590nm) in Vero E6 cells infected with SARS-CoV-2 (strain BavPat1) at MOI 0.002 after 72hrs. Type of assay: functional, Chlorocebus sabaeus, Vero C1008.
`CC(CCc1ccccc1)NC(C)C(O)c1ccc(O)cc1` (stereo not drawn) [NYLIDRIN]: the Inhibition index is recorded as 1.263. As for `Cc1nccn1CC1CCc2c(c3ccccc3n2C)C1=O.Cl` (stereo not drawn), the figure is 1.665. In turn, `CS(=O)(=O)O.Cc1ccc2c(c1)c1c3n2CCNC3CCC1` (stereo not drawn) came in with an Inhibition index of 0.5995.

On to `O=C(O)Cc1ccccc1Oc1ccc(Cl)cc1Cl` [FENCLOFENAC], for which the Inhibition index is recorded as 0.3257.

In the case of `CN[C@@H]1[C@H](O)[C@H](NC)[C@H]2O[C@@]3(O)C(=O)C[C@@H](C)O[C@H]3O[C@@H]2[C@H]1O.Cl.Cl`, the Inhibition index is on record as 0.1494.

Turning to `CN(C)CCC=C1c2ccccc2C=Cc2ccccc21.Cl` [CYCLOBENZAPRINE HYDROCHLORIDE], the Inhibition index is reported as 0.6333. As for `CC1(C)S[C@@H]2[C@H](NC(=O)C(C(=O)O)c3ccsc3)C(=O)N2[C@H]1C(=O)[O-].[Na+]` (stereo partly drawn), the figure is 0.09416; as for `CCCCC(=O)O[C@H]1CC[C@H]2[C@@H]3CCc4cc(O)ccc4[C@H]3CC[C@]12C` [ESTRADIOL VALERATE], -0.4279; as for `C#C[C@]1(O)CC[C@H]2[C@@H]3CCC4=CC(=O)CC[C@]4(C)[C@H]3CC[C@@]21C` [ETHISTERONE], 0.1353. As for `C[C@]12CCC(=O)C=C1CC[C@@H]1[C@@H]2C(=O)C[C@]2(C)C(=O)CC[C@@H]12` [ADRENOTERONE], the figure is 0.3653. As for `Cc1ccc(C(=O)C(C)CN2CCCCC2)cc1.Cl` (stereo not drawn) [TOLPERISONE HYDROCHLORIDE], the figure is 1.172; as for `CCCCCN(CCCCC)C(=O)C(CCC(=O)[O-])NC(=O)c1ccc(Cl)c(Cl)c1.[Na+]` (stereo not drawn) [LORGLUMIDE SODIUM], 0.5123. With `CO[C@@H]1[C@@H](O[C@@H]2O[C@H](C)[C@@H](O[C@H]3C[C@@](C)(O)[C@@H](OC(=O)CC(C)C)[C@H](C)O3)[C@H](N(C)C)[C@H]2O)[C@@H](CC=O)C[C@@H](C)[C@@H](O)/C=C/C=C/C[C@@H](C)OC(=O)C[C@H]1OC(C)=O` [JOSAMYCIN], the Inhibition index turned out to be 0.1589. Under `C[C@H]1O[C@@H](O[C@H]2[C@@H](O)C[C@H](O[C@H]3[C@@H](O)C[C@H](O[C@H]4CC[C@@]5(C)[C@H](CC[C@@H]6[C@@H]5C[C@@H](O)[C@]5(C)[C@@H](C7=CC(=O)OC7)CC[C@]65O)C4)O[C@@H]3C)O[C@@H]2C)C[C@H](O)[C@@H]1O` [DIGOXIN] stands 0.2267. Under `C[C@]12CCC(=O)C(O)=C1CC[C@@H]1[C@@H]2CC[C@]2(C)C(=O)CC[C@@H]12` [FORMESTANE] stands 1.365; under `C[C@H]1O[C@H](O[C@H]2[C@H](O)[C@@H](O)[C@@H](O[C@H]3[C@H](O)[C@@H](O)C(O)O[C@@H]3CO)O[C@@H]2CO)[C@H](O)[C@@H](O)[C@@H]1N[C@H]1C=C(CO)[C@@H](O)[C@H](O)[C@H]1O` (stereo partly drawn) [ACARBOSE], 0.004156. In turn, `CC(C)n1c(/C=C/[C@H](O)C[C@H](O)CC(=O)[O-])c(-c2ccc(F)cc2)c2ccccc21.[Na+]` came in with an Inhibition index of -0.06663. As for `NC12CC3CC(CC(C3)C1)C2.NC12CC3CC(CC(C3)C1)C2.O=C(O)/C=C\C(=O)O`, the figure is 0.02174; as for `CC1=C(C(=O)O)N2C(=O)[C@@H](NC(=O)[C@H](N)c3ccc(O)cc3)[C@H]2SC1` [CEFADROXIL], 0.02715. Under `CCOC(=O)O[C@]1(C(=O)OCCl)CC[C@H]2[C@@H]3CCC4=CC(=O)C=C[C@]4(C)[C@H]3[C@@H](O)C[C@@]21C` [LOTEPREDNOL ETABONATE] stands 0.5857.

`CC(C)(C)NC[C@H](O)c1ccc(O)c(CO)c1.Cl` [LEVALBUTEROL HYDROCHLORIDE]: the Inhibition index was 1.311. Under `CC#C[C@]1(O)CC[C@H]2[C@@H]3CCC4=CC(=O)CCC4=C3[C@@H](c3ccc(N(C)C)cc3)C[C@@]21C` [MIFEPRISTONE] stands 0.1807; under `Cl.N/C(=N\C(=O)c1nc(Cl)c(N)nc1N)NCc1ccccc1` [BENZAMIL HYDROCHLORIDE], -0.07365; under `COCCCOc1ccnc(C[S+]([O-])c2nc3ccccc3[nH]2)c1C.[Na+]` (stereo not drawn), 0.5892.

With `COCC1=C(C(=O)OC(C)OC(=O)OC(C)C)N2C(=O)[C@@H](NC(=O)/C(=N\OC)c3csc(N)n3)[C@H]2SC1` (stereo partly drawn) [CEFPODOXIME PROXETIL], the Inhibition index is 0.5603. `CC(=O)OCC(=O)[C@@]12N=C(C)O[C@@H]1C[C@H]1[C@@H]3CCC4=CC(=O)C=C[C@]4(C)[C@H]3[C@@H](O)C[C@@]12C` [DEFLAZACORT] registered an Inhibition index of 0.4333. Under `CCOC(=O)O[C@]1(C(=O)COC(=O)CC)CC[C@H]2[C@@H]3CCC4=CC(=O)C=C[C@]4(C)[C@H]3[C@@H](O)C[C@@]21C` [PREDNICARBATE] stands 1.368; under `CC(=O)OCC(=O)[C@@]12OC3(CCCC3)O[C@@H]1C[C@H]1[C@@H]3CCC4=CC(=O)C=C[C@]4(C)[C@@]3(F)[C@@H](O)C[C@@]12C` [AMCINONIDE], 0.9715; under `Cc1cc(C2CCCCC2)n(O)c(=O)c1.NCCO` [CICLOPIROX OLAMINE], 0.2225. Under `CC(=O)[C@H]1CC[C@H]2[C@@H]3C=CC4=CC(=O)CC[C@@]4(C)[C@@H]3CC[C@]12C` [DYDROGESTERONE] stands 0.5447; under `Cl.NC1CCN(c2nc3c(cc2F)c(=O)c(C(=O)O)cn3-c2ccc(F)cc2F)C1` (stereo not drawn), 0.1095. As for `CC(C)NCC(O)COc1ccc(CCOCC2CC2)cc1.Cl` (stereo not drawn) [BETAXOLOL HYDROCHLORIDE], the figure is 0.6286; as for `CN(C)CCCN1c2ccccc2Sc2ccccc21.Cl` [PROMAZINE HYDROCHLORIDE], 1.161; as for `CC12CC3CC(C)(C1)CC(N)(C3)C2.Cl` [MEMANTINE HYDROCHLORIDE], 0.5095. On to `O=C(O[C@H]1C[N+]2(CCCOc3ccccc3)CCC1CC2)C(O)(c1cccs1)c1cccs1.[Br-]` [ACLIDINIUM BROMIDE], for which the Inhibition index is recorded as 0.1807. As for `C=C1CC[C@@]2(O)[C@H]3Cc4ccc(O)c5c4[C@@]2(CCN3CC2CC2)[C@H]1O5.Cl` [NALMEFENE HYDROCHLORIDE], the figure is 1.653; as for `CCCSS/C(CCO)=C(\C)N(C=O)Cc1cnc(C)nc1N`, 0.2056. Under `CC(=O)OCC(=O)[C@@]12OC(C)(C)O[C@@H]1C[C@H]1[C@@H]3C[C@H](F)C4=CC(=O)C=C[C@]4(C)[C@@]3(F)[C@@H](O)C[C@@]12C` [FLUOCINONIDE] stands 0.2896.
